One molecule from ChEMBL document CHEMBL1961873, “Compounds: GSK PKIS; Assays: Nanosyn kinase panel” (2012) can be followed below.

For assay [1], the target named is Sphingosine kinase 1 (Homo sapiens) (UniProt Q9NYA1). The note with it: at 1 µM.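 Note: mean SPHK1 inhibition value reported from the GSK PKIS kinase panel screen.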
Assay [2] has as its target T1, Sphingosine kinase 2 (Homo sapiens) (UniProt Q9NRA0).
T1 sequence (whole entry): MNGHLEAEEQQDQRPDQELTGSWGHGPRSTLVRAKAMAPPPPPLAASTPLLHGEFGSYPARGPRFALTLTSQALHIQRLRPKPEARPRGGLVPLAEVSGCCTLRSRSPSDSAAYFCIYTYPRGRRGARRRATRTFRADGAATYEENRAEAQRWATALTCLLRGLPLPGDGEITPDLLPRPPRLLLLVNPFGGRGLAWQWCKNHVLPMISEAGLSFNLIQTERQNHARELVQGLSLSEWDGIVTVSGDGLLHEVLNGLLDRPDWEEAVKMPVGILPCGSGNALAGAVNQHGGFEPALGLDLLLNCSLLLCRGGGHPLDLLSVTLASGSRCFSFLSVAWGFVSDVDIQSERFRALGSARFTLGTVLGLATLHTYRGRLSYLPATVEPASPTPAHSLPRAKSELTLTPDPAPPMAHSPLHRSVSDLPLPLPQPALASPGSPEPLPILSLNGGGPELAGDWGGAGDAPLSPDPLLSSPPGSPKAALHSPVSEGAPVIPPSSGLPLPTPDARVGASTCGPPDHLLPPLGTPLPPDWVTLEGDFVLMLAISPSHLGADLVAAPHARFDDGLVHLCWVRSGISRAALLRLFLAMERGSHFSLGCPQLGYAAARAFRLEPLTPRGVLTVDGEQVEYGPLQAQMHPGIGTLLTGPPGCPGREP
To be noted: at 0.1 µM.

Assay [3] addresses T1, Sphingosine kinase 2 (Homo sapiens). To be noted: at 1 µM.
Assay [4] concerns the target Casein kinase II subunit alpha (Homo sapiens) (UniProt P68400). The note with it: at 0.1 µM.
Assay [5] shares this target. To be noted: at 1 µM.
Assay [6] has as its target T2, Inhibitor of nuclear factor kappa-B kinase subunit alpha (Homo sapiens) (UniProt O15111).
T2 sequence (whole entry): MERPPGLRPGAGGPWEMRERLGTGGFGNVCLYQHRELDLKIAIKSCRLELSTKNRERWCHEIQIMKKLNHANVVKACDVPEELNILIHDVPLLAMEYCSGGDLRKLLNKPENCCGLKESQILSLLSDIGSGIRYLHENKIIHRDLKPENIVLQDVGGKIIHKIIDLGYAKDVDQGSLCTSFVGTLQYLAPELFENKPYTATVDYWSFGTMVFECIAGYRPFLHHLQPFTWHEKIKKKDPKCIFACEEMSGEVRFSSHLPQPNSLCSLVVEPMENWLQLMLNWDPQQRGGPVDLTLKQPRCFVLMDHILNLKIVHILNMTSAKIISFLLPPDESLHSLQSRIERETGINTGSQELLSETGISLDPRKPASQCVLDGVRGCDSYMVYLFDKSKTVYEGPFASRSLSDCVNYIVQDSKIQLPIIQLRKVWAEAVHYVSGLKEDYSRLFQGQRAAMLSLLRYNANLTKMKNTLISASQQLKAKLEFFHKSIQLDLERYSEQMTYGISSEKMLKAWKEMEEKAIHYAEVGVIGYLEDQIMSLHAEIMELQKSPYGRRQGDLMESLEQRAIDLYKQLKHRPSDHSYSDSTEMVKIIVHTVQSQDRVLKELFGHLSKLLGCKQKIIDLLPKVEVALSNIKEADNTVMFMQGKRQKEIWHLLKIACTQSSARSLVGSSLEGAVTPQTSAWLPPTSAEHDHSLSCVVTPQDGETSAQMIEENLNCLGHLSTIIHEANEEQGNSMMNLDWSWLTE
To be noted: at 0.1 µM.

For assay [7], the target named is T2, Inhibitor of nuclear factor kappa-B kinase subunit alpha (Homo sapiens). The note with it: at 1 µM.
The target of assay [8] is T3, Inhibitor of nuclear factor kappa-B kinase subunit beta (Homo sapiens) (UniProt O14920).
T3 sequence (whole entry): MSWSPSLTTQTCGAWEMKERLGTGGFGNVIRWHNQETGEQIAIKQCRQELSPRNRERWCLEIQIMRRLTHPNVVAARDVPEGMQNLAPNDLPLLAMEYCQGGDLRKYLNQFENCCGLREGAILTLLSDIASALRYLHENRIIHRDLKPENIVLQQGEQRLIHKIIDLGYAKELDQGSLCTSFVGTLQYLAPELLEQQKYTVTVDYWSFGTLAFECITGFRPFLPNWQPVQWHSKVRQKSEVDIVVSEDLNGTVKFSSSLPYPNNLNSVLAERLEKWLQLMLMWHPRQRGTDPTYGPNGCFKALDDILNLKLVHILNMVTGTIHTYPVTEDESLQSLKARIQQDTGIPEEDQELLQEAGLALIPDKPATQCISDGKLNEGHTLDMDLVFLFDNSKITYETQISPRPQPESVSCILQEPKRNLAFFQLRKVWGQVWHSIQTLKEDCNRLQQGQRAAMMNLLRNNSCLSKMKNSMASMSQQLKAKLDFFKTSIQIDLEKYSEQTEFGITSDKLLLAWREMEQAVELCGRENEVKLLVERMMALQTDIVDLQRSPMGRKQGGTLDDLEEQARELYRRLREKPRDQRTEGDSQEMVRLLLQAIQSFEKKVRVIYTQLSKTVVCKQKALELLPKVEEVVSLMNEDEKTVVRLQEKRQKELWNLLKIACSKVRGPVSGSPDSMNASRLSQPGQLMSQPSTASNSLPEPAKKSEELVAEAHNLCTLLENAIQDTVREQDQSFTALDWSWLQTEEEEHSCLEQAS
The note with it: at 0.1 µM.

The target in assay [9] is T3, Inhibitor of nuclear factor kappa-B kinase subunit beta (Homo sapiens). To be noted: at 1 µM.
The target in assay [10] is T4, Inhibitor of nuclear factor kappa-B kinase subunit epsilon (Homo sapiens) (UniProt Q14164).
T4 sequence (whole entry): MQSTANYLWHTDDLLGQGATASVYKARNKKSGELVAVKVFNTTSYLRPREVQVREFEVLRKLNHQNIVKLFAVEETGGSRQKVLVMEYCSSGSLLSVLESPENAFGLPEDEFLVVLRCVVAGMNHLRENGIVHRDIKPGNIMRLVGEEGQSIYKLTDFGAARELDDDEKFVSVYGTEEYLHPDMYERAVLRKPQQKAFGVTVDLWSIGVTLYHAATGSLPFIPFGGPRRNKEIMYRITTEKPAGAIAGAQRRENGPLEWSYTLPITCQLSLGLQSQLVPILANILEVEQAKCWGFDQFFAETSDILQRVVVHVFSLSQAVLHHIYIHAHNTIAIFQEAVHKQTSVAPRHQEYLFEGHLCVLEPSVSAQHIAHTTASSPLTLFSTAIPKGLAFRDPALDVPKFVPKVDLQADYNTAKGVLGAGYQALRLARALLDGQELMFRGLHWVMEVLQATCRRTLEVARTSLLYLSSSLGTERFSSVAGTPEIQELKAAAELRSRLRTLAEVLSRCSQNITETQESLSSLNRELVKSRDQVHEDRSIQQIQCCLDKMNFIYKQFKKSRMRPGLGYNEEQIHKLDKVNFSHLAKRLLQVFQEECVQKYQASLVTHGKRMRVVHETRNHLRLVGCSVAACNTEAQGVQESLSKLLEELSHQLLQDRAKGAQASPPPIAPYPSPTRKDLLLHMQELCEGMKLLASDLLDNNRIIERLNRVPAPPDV
The note with it: at 0.1 µM.

In assay [11] the target is T4, Inhibitor of nuclear factor kappa-B kinase subunit epsilon (Homo sapiens). The note with it: at 1 µM.
For assay [12], the target named is T5, Serine/threonine-protein kinase Nek1 (Homo sapiens) (UniProt Q96PY6).
T5 sequence (whole entry): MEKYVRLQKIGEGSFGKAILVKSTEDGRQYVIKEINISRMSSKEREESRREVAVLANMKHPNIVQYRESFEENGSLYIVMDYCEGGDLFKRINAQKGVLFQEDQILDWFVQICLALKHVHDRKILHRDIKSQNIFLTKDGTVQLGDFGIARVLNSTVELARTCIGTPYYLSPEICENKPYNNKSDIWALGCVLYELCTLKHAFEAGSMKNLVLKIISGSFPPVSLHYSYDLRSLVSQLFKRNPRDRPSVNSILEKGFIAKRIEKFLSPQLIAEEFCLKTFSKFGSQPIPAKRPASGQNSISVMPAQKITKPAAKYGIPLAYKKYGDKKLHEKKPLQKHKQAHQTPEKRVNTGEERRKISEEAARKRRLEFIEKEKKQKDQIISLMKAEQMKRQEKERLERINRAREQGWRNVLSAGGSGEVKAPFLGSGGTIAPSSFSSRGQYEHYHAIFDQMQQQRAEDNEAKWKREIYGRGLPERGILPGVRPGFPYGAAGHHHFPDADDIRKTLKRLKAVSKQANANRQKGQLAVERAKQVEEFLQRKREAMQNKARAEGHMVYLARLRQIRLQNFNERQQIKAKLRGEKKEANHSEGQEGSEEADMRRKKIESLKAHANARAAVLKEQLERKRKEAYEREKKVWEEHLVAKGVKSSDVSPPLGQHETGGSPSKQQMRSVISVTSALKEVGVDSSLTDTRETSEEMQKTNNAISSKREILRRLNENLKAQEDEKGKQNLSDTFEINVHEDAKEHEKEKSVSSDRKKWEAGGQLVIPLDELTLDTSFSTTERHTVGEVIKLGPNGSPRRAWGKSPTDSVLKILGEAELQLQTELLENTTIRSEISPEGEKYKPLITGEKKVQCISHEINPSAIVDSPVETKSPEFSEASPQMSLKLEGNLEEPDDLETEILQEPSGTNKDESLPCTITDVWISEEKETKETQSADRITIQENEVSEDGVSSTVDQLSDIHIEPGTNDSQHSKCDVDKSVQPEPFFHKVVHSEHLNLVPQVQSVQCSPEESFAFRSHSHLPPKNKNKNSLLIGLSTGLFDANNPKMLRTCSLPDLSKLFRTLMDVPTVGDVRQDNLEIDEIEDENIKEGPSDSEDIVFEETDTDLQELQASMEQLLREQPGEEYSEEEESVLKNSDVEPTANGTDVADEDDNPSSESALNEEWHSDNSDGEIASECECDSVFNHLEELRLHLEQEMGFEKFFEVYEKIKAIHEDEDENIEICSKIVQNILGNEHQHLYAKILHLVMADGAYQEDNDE
To be noted: at 0.1 µM.

Assay [13] has as its target T5, Serine/threonine-protein kinase Nek1 (Homo sapiens). To be noted: at 1 µM.
Assay [14] has as its target T6, Serine/threonine-protein kinase Nek2 (Homo sapiens) (UniProt P51955).
T6 sequence (whole entry): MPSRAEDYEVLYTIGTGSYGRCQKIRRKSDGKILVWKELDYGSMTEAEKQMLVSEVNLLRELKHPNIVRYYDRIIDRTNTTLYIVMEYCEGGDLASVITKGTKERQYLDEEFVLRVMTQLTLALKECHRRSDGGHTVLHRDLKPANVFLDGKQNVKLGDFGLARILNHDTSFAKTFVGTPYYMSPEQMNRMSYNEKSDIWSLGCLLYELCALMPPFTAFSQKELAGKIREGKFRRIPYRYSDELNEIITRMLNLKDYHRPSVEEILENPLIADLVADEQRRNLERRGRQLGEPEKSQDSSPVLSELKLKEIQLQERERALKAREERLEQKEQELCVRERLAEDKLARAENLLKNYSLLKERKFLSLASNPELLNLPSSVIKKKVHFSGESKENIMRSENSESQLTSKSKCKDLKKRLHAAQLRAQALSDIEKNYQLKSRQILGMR
To be noted: at 0.1 µM.

Assay [15] addresses T6, Serine/threonine-protein kinase Nek2 (Homo sapiens). The note with it: at 1 µM.
Assay [16] concerns the target Serine/threonine-protein kinase Nek6 (Homo sapiens) (UniProt Q9HC98). The note with it: at 0.1 µM.
Assay [17] shares this target. The note with it: at 1 µM.
For assay [18], the target named is Serine/threonine-protein kinase Nek7 (Homo sapiens) (UniProt Q8TDX7). The note with it: at 0.1 µM.
Serine/threonine-protein kinase Nek7 (Homo sapiens), sequence (Q8TDX7 whole entry, looked up): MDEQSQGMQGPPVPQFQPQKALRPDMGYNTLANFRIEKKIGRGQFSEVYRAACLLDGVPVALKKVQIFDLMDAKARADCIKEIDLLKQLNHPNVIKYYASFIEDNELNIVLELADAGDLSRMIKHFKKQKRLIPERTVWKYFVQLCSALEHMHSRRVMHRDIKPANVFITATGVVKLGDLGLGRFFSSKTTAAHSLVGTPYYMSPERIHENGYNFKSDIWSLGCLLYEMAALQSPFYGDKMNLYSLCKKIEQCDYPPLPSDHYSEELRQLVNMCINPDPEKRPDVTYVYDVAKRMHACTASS
Assay [19] has the same target. To be noted: at 1 µM.
The target in assay [20] is T7, Serine/threonine-protein kinase Nek9 (Homo sapiens) (UniProt Q8TD19).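 Note: reported value is the mean percent inhibition of NEK9.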
T7 sequence (whole entry): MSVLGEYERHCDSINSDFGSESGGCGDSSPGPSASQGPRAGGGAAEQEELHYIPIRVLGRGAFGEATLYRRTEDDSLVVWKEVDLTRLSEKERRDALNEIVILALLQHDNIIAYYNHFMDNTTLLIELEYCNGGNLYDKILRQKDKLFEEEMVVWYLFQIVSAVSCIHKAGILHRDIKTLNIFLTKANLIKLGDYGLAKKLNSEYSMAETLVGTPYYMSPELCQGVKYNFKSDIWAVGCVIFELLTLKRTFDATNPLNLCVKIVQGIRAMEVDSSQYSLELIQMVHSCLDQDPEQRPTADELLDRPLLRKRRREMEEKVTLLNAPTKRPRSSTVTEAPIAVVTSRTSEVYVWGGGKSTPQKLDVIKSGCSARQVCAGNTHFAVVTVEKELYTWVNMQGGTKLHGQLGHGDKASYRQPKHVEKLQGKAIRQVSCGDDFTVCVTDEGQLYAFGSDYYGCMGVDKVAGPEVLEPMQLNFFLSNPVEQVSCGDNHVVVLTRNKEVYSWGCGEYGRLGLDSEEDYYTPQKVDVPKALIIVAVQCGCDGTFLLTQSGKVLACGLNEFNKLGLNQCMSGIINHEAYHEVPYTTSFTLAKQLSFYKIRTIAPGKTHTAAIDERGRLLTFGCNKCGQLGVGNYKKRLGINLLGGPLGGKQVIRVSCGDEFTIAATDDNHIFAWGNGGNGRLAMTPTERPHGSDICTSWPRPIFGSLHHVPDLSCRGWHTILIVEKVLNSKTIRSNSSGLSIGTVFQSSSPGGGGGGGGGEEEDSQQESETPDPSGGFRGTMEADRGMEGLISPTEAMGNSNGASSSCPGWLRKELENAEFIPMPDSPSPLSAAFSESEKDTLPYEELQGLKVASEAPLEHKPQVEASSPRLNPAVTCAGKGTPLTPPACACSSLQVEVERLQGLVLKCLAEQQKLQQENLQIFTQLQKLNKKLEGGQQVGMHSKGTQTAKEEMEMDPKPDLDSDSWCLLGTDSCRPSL
The note with it: at 0.1 µM.

Structures are written as SMILES.

Casein kinase II subunit alpha (Homo sapiens), sequence (P68400 whole entry, looked up): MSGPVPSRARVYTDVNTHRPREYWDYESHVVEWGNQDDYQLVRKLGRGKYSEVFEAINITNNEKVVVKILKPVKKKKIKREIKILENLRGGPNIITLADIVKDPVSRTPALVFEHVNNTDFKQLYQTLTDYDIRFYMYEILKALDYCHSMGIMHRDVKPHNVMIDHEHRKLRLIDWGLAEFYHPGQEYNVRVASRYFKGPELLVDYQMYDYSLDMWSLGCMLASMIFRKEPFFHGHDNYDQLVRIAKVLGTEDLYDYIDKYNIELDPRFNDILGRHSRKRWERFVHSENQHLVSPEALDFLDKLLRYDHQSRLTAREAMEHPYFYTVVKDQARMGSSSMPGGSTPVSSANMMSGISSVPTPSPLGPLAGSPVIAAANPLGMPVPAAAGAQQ
Serine/threonine-protein kinase Nek6 (Homo sapiens), sequence (Q9HC98 whole entry): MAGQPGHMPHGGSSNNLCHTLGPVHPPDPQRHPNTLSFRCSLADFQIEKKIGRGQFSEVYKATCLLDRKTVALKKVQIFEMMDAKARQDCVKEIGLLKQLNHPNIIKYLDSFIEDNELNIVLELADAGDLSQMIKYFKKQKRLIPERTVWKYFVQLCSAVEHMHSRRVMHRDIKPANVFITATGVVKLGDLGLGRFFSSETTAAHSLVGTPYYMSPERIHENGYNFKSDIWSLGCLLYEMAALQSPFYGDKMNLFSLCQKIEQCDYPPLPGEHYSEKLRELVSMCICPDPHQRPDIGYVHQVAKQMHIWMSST
Sphingosine kinase 1 (Homo sapiens), sequence (Q9NYA1 whole entry): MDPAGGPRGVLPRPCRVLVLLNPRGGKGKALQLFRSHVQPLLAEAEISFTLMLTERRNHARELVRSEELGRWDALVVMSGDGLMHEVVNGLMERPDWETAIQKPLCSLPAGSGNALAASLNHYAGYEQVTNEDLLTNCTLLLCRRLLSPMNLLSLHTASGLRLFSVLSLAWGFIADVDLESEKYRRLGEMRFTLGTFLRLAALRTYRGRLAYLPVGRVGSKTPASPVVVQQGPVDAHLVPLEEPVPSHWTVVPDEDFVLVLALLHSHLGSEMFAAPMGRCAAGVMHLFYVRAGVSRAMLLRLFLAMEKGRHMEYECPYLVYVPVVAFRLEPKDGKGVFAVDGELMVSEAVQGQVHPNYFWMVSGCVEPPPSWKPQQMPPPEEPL

Take `O=S(=O)(CCNCc1ccc(-c2ccc3ncnc(Nc4ccc(OCc5cccc(F)c5)c(Cl)c4)c3c2)o1)c1ccccc1`: the inhibition (commonly the change of the read-out against control, counted positive when it falls) in assay [1] is -5.05%; in [2], -0.55%; in assay [3], 0.69%; in assay [4] it was 10.6%; in assay [5] it was 5.49%; in assay [6] it was 2.96%. Further, the inhibition in [7] was -0.88%; in [8], 6.77%; in assay [9], 7.07%; in [10] it was 12%; in assay [11], 7.29%; in assay [12] it was 3.48%. Further, the inhibition in assay [13] worked out at 5.88%; in assay [14], 5.1%; in assay [15], 7.03%; in [16], 4.21%; in assay [17] it was 2.74%; in assay [18], 3.88%. Further, the inhibition in [19] amounted to 5.26%; in assay [20] it was 4.93%.
